# TRHR agonist – agonists of human TRH receptor; P34981; 0.18% of 360,000 active; TRHR cells, calcium flux fluo-8, FDSS agonist mode; activation, % at 2 µM
# Target sequence (P34981 whole entry, looked up): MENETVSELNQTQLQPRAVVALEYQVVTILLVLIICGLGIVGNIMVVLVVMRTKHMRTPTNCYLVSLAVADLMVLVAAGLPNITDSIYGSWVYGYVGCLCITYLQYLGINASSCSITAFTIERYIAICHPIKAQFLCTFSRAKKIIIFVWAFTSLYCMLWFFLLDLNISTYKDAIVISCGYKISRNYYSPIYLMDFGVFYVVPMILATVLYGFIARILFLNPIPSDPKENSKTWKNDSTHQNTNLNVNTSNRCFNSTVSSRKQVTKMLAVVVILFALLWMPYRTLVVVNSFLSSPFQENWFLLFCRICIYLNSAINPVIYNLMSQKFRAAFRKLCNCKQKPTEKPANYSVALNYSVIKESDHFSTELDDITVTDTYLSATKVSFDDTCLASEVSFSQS
#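 Steps: seed TRHR cells overnight; add fluo-8 no-wash Ca dye, RT 30 min–1.5 h; record 10 s baseline; pin-transfer compounds; monitor fluorescence 1 cycle/s for the agonist window. Calcium increases flag candidate agonists.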
# D1 potentiator – human D1 dopamine receptor positive modulation | P21728 | HEK293 TREx D1 cells, calcium flux, dopamine EC20 potentiation | potentiation, % at 10 µM | 0.036% of 360,000 active; in the data active means potentiation above about 30%
# D1 agonist – human D1 receptor agonism; P21728; HEK293 T-REx D1 cells, calcium flux, agonist mode; activation, % at 2 µM; 1% of 360,000 active; AID 504660
#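 Tetracycline-induced HEK293 TREx D1 cells, force-coupled to calcium signalling, were dye-loaded with a no-wash calcium kit. Compound was pin-added after a 10 s baseline. Fluorescence was read kinetically at 1 cycle/s for 180 s, with calcium rises flagged as agonism.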
# D1 antag – blocks dopamine activation of the human D1 receptor; P21728; HEK293 TREx D1 cells, calcium flux, dopamine EC80; hits give low values; activity change, negative = inhibition, % at 10 µM; 3.2% of 360,000 active; AID 504652; in the data active means activity change below about -30%
#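 Tetracycline-induced HEK293 Trex D1 cells, force-coupled to calcium, dye-loaded; compounds added and read 180 s, then EC80 dopamine added and calcium flux tracked kinetically another 180 s.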
# TRHR PAM – TRH receptor (human) allosteric enhancement; AID 493056; TRHR cells, fluo-8 calcium fluorescence, EC20 TRH enhancement; enhancement, % at 2 µM; 0.66% of 360,000 active; in the data active means enhancement above about 30%
#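 Enhancer read-out: after compound pinning and an initial kinetic agonist-mode read, an EC20 of TRH (10 nM final) was injected and fluo-8 calcium signal (Ex 480/Em 530) followed at 1 s/cycle for 100 cycles in TRHR-expressing cells.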
# A number is an active result; – = inactive; · = not tested or not shown. The list is not random: actives were taken first. Their share in the collection is about 4.7%. Unless noted, no stated cut-off is given here; in the data, active means activation above about 30%; inactive means the rest.
SMILES,TRHR agonist,D1 potentiator,D1 agonist,D1 antag,TRHR PAM
Cc1ccc(C(=O)O/N=C(\N)c2cccc([N+](=O)[O-])c2)cc1,–,–,–,–,–
Cc1ccc(C(=O)OCC(=O)Nc2ccccc2Cl)c(O)c1,–,–,–,–,–
O=C(NCCc1ccccc1)c1ccc2c(c1)N(Cc1ccccc1Cl)C(=O)c1ccccc1S2,–,–,–,–,–
CC(=O)c1c(C)[nH]c(C(=O)Nc2ccc(Cl)cc2F)c1C,–,–,–,–,–
CC(NCc1cccc(OCc2ccccc2)c1)C(O)c1ccccc1 (stereo not given),–,–,42,·,–
CCc1ccc(-n2c(=O)c3c(C)c(C(=O)N(C)C)sc3n(Cc3ccccc3F)c2=O)cc1,–,–,–,–,–
CCN(CC(=O)Nc1ccccc1C(F)(F)F)C(=O)C1=COCCO1,–,–,–,–,–
COCCNC(=O)CSc1nc2ccccc2c(=O)n1CC1CCCO1 (stereo not given),–,–,–,-76,–
COc1ccc(NC(=O)Nc2ccc3c(c2)CCC3)c(OC)c1,–,–,–,·,–
CSc1ccccc1NC(=O)c1cccs1,–,–,–,-64.7,–
CCOc1cc(C(=O)OCC(=O)Nc2ccc(F)cc2Cl)ccc1OCC(=O)N1CCOCC1,–,–,–,–,–
COc1cccc(OC)c1C(=O)Nc1nc2ccc([N+](=O)[O-])cc2s1,–,–,–,–,–
CCN(CC(=O)NCc1ccc(F)cc1)C(=O)/C=C/c1cc(OC)ccc1OC,–,–,–,–,–
CC(CCc1ccc(O)cc1)N(C)CCc1ccccc1 (stereo not given),–,–,–,-52,–
CC(Nc1ccccc1CO)C(=O)Nc1cccc(Cl)c1Cl (stereo not given),–,–,–,-61,–
Cc1ccc2onc(CC(=O)N3CCN(c4cccc(Cl)c4)CC3)c2c1,–,–,–,–,–
C=CCn1cc(CN2CCC(C(=O)Nc3cccc(-c4cccc(F)c4)c3)CC2)c(C)n1,–,–,–,-39,–
CC1(C)CCCC(C)(C)N1CC(O)COCCOc1ccc(Br)cc1 (stereo not given),–,–,39,–,–
COc1ccc(NC(=O)CSc2nncs2)cc1S(N)(=O)=O,–,–,–,-32,–
CCCc1ncc(CN2CCCC(C(=O)Nc3ccc(-c4cccc(OC)c4)cc3)C2)cn1 (stereo not given),–,–,–,–,–
Cc1ccc(-n2nnnc2SCC(=O)Nc2cc(C)on2)c(C)c1,–,–,–,–,–
CC(C)(O)C#Cc1ccc(CN2CCN(Cc3ccsc3)C(CCO)C2)s1 (stereo not given),–,–,–,–,–
O=C(COC(=O)c1ccc(O)cc1O)Nc1cccc2ccccc12,–,–,–,–,35.1
CCC1CCCCN1Cc1cn2c(-c3ccc(Br)cc3)nnc2s1 (stereo not given),–,–,–,-32,–
COc1ccc(NC(=O)N2CCCc3ccccc32)cc1OC,–,–,–,-55,–
SMILES,TRHR agonist,D1 potentiator,D1 agonist,D1 antag,TRHR PAM
COc1ccc(-c2nc(NC(C)=O)sc2-c2ccccc2)cc1,–,–,–,-32,–
CN=c1scc(-c2cccs2)n1/N=C/c1ccc(O)c(O)c1O,–,–,–,-89,–
Cc1c([S+](=O)([O-])N2CCN([S+](=O)([O-])c3c(F)cccc3F)CC2)sc2ccc(Cl)cc12,–,–,–,-31,–
Cc1ccc(OCC(=O)NNC(=S)NC(=O)c2ccc(Br)o2)c(C)c1,–,–,41,–,–
COc1ccc(N2CC(NC(=O)C(c3ccccc3)c3ccccc3)CC2=O)cc1 (stereo not given),–,–,–,·,–
O=c1cc(N2CCCC2)c2ccccc2o1,–,–,–,–,35
CCN(CC)c1ccc(C=C2C(=O)OC(c3ccccc3)OC2=O)cc1 (stereo not given),–,–,–,–,–
COc1ccc(CCNC(=O)c2c(C)oc3ncn(CC(C)C)c(=O)c23)c(OC)c1,–,–,–,-30.4,–
CCOc1cccc(C2Oc3nc(SC)nnc3-c3ccccc3N2C(C)=O)c1OC (stereo not given),–,–,–,–,–
CC1=CC(=C(C#N)c2nc3ccccc3s2)C=C(C)N1Cc1ccco1,–,–,43.7,–,–
CNS(=O)(=O)c1cccc(C(=O)OCC(=O)c2c(N)n(C)c(=O)n(C)c2=O)c1,–,–,–,-32,–
COC(=O)c1ccccc1NS(=O)(=O)c1ccc(F)cc1,–,–,–,-36,–

# Screening results (PubChem)
